From PubChem
sEH inhibitor = blocks human soluble epoxide hydrolase activity; P34913; recombinant human sEH enzymatic activity assay; inhibition, % at 2 µM; 0.34% of 91,000 active; AID 707; in the data active = inhibition above about 80%
CYP2C19 inhib = blocks human cytochrome P450 2C19 | P33261 | CYP2C19 Supersomes, luciferin-H EGE luminescence, 30 min | inhibition, % at 5 µM | 21% of 96,000 active | AID 778;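 active = CYP2C19 inhibition above a set limit at 5 µM in the primary screen, cut at about 50% in these data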;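 note: plate controls were negative control wells for no effect and 2.5 mM tranylcypromine positive control for full effect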
CYP2C9 act = activators of human CYP2C9; activation factor at 5 µM; AID 1024; recombinant CYP2C9, luciferin-H conversion, luminescence; hits give high values; factor 1 = untreated enzyme, 0 = blocked; P11712; 1.4% of 96,000 active;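 active = activation factor of 2 or more for CYP2C9 at a 5 µM dose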;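 note: 0 = sulfaphenazole-blocked wells and 1 = vehicle-only wells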
Target sequence (P11712 whole entry, looked up): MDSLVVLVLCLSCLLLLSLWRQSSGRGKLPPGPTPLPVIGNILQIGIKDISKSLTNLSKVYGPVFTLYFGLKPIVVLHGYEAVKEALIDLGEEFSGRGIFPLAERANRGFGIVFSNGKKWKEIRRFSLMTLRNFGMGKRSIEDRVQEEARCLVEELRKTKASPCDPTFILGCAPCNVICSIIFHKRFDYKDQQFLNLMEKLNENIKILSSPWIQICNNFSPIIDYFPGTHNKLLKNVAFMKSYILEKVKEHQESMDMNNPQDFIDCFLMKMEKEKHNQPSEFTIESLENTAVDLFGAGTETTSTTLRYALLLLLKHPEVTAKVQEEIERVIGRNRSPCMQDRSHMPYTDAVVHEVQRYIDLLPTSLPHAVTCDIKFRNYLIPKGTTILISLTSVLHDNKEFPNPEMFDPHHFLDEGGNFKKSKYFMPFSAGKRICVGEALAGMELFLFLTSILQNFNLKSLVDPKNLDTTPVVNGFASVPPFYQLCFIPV
CYP2C19 act = cytochrome P450 2C19 (human) activation. P33261. recombinant CYP2C19, luciferin-H EGE luminescence; hits give high values; 0 = fully inhibited enzyme, 1 = untreated enzyme. activation factor at 5 µM. 96,000 tested, under 10 active. AID 1025;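 active = activation factor of at least 2 at 5 µM in the primary screen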;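 note: 0 = wells with 2.5 mM tranylcypromine and 1 = vehicle-only wells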
CYP2C9 inh = blocks human cytochrome P450 2C9 | P11712 | CYP2C9 Supersomes, luciferin-H conversion, luminescence | inhibition, % at 5 µM | 20% of 96,000 active | AID 777;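 active = blocking of liver enzyme CYP2C9 beyond about 50% at 5 µM, limit read from the data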
sEH act = increases human soluble epoxide hydrolase activity; activation, % at 2 µM; purified human sEH enzymatic activity, activator screen; 0.04% of 91,000 active; P34913; in the data active = activation above about 37%
An asterisk follows results filed as active; . = not tested or not shown. The list is not random: actives were taken first. Their share in the collection is about 27%.

SMILES	sEH inhibitor	CYP2C19 inhib	CYP2C9 act	CYP2C19 act	CYP2C9 inh	sEH act
O=C(Nc1nnc(-c2ccccc2Cl)o1)c1ccco1	0.5	9.7	0.1	0.9	93.2*	0.2
COc1cccc(NC(=O)COC(=O)c2nc3nccc(C)n3n2)c1	-9.8	9.5	1.1	0.9	-14.2	11.8
O=C(CNC(=O)c1ccco1)OCN1C(=O)c2ccccc2C1=O	3.5	-4.8	1	1	-4.3	-0.5
COc1ccc(-n2c(SCc3nnc(-c4ccccc4)o3)nnc2-c2ccccc2)cc1	-7.9	54.0*	0.5	0.5	46.7	10.1
C=C(C)Cn1c(CCNC(=O)C(C)(C)C)nc2ccccc21	.	27.3	1	0.7	-2.0	.
O=C(O)c1ccccc1C(=O)NNc1ccc(F)cc1	-3.0	-2.7	1	1	0.0	4.9
COC(=O)c1ccc(NC(=O)CN(c2ccc(C)cc2)S(=O)(=O)c2c(C)nn(C)c2C)cc1	-8.1	14.1	0.7	0.9	26.5	5.6
CCCCCCC(=O)c1c(C)[nH]c(C(=O)OCC)c1C	-23.9	24.8	0.3	0.8	71.2*	22.4
CCCNC(=O)c1cc2c(C(F)(F)F)nn(C)c2s1	-9.6	5.5	1	0.9	-0.4	6.9
CC1CN(C)C(C)CC1NCc1ccc2c(c1)OCO2 (stereo unspecified)	.	14.0	0.9	0.9	5.4	.
CCOC(=O)C1=C(C)N=c2s/c(=C\c3ccncc3)c(=O)n2C1c1ccc2c(c1)OCO2 (stereo unspecified)	.	84.7*	0.2	0.2	84.8*	.
Cc1nc2c(-c3ccccc3)c(C)nn2c(C)c1CCC(=O)NC(C)CCc1ccco1 (stereo unspecified)	-3.8	52.0*	0.6	0.5	37.9	2.8
COc1ccc(CNC(=O)c2ccc3nccnc3c2)cc1	16.1	7.7	1	0.9	1.6	-15.1
Cc1ccc2cc(CN(C)C(=O)C3CCCO3)c(=O)[nH]c2c1 (stereo unspecified)	2.0	0.6	1	1	-4.4	-2.4
CCOC(=O)c1sc(NC(=O)CCN2C(=O)c3cccc([N+](=O)[O-])c3C2=O)c(C(=O)OCC)c1C	0.7	48.7	0.4	0.5	56.7*	-1.8
COc1ccc(-c2nnn(CC(=O)N(CC(=O)NCCC(C)C)c3ccccc3)n2)cc1OC	10.9	32.2	1.1	0.7	-8.6	-12.6
Cn1cccc1Cc1nnc(SCC(=O)NC2CCCCC2)n1CCc1ccccc1	.	44.2	0.6	0.6	42.3	.
C/C=C/C(=O)Nc1ccccc1Br	7.0	7.1	1	0.9	-1.0	-6.9
O=C1C(Cl)=C(N2CCOCC2)C(=O)N1c1cccc(Cl)c1	.	85.2*	0.6	0.1	43.8	.
Cc1noc(C)c1CSc1nc2ccccc2c(=O)n1-c1ccc(F)cc1F	.	39.3	0.1	0.6	94.1*	.
O=C(CSc1ccccc1)NCc1ccco1	15.8	.	.	.	.	-12.7
O=C(O)CNC(=O)CCN1C(=O)c2ccccc2C1=O	3.0	-3.6	1.2	1	-23.4	-1.1
CC1CCCC(C)N1CC(C)(C)NS(=O)(=O)c1ccc(Cl)cc1 (stereo unspecified)	-5.9	84.3*	0.8	0.2	16.6	5.6
Cc1ccc(SC(C)c2nc(-c3ccncc3)no2)cc1 (stereo unspecified)	11.2	99.6*	0	0	96.5*	-7.8
CCOC(=O)c1c(-c2ccc(C)s2)csc1NC(=O)c1ccco1	.	-5.3	1	1.1	-4.0	.
SMILES	sEH inhibitor	CYP2C19 inhib	CYP2C9 act	CYP2C19 act	CYP2C9 inh	sEH act
COc1ccc(-c2cc(=O)c3ccccc3s2)cc1	-15.2	38.9	0.4	0.6	64.5*	14.7
Cc1nn(C)c(C)c1C(=O)NN	-1.1	1.6	0.9	1	11.0	-0.9
O=C(OCc1ccc2c(c1)OCO2)c1ccc(S(=O)(=O)N2CCCCC2)cc1	-18.9	9.8	0.8	0.9	20.1	17.2
COc1ccc2nc(NC(=O)C3CCN(S(=O)(=O)c4cccs4)CC3)sc2c1	-9.9	84.1*	0.3	0.2	67.0*	6.8
Cc1cnc(NC(=O)CSc2ncc(-c3ccccc3)n2Cc2ccco2)s1	-1.3	31.7	0.3	0.7	73.0*	1.0
CC(C)(C)NC(=O)NC(=O)CSc1ncc(C(F)(F)F)cc1Cl	9.7	4.4	1.1	1	-6.0	-7.3
Cc1ccc(N2C(=O)CC3(CC4C=CC3C4)C2=O)cc1 (stereo unspecified)	.	37.2	0.2	0.6	80.9*	.
O=C1c2ccncc2C(=O)N1Cc1cccc(Cl)c1	-8.9	20.0	0.9	0.8	13.2	6.0
CC1CCc2cc(F)ccc2N1C(=O)CN1C(=O)c2ccccc2C1=O (stereo unspecified)	-2.1	33.1	0.7	0.7	33.9	4.2
O=C(COc1cccc(NC(=O)c2ccco2)c1)c1ccc(F)cc1	0.6	44.0	0.8	0.6	21.6	-1.2
COC(=O)c1ccc(Oc2nc(Nc3ccc(C)c(C)c3)nc(N(C)C)n2)cc1	-14.7	56.3*	0.3	0.4	71.4*	13.2
O=C(O)C1CSCN1S(=O)(=O)c1cccc2nsnc12 (stereo unspecified)	.	4.8	1.3	1	-27.9	.
O=C(Nc1ccc2c(c1)oc1ccccc12)c1ccc(Br)o1	-7.9	18.3	1.2	0.8	-16.2	6.5
O=C(CSc1nccn1-c1ccccc1)c1ccc(Br)cc1	-23.0	60.8*	0.8	0.4	17.4	19.7
Cc1cc(NC(=O)CSc2nc3ccccc3c(=O)n2C(C)c2ccccc2)no1 (stereo unspecified)	-7.2	82.4*	0.9	0.2	14.3	1.3
Fc1ccccc1Cn1nnc(-c2ccc3c(c2)OCO3)n1	-3.0	75.6*	0.4	0.2	57.9*	0.1
Cc1ccc(-c2cc(-c3nnc(SCC(=O)NCC(C)C)n3N)c3ccccc3n2)cc1	21.9	38.9	0.2	0.6	78.2*	-19.4
CC(=O)c1c(C)[nH]c(C(=O)CSc2nnc(-c3ccco3)n2Cc2ccccc2)c1C	.	73.4*	0.3	0.3	69.7*	.
Cc1c(N=Cc2ccncc2)c(=O)n(-c2ccccc2)n1C	-4.8	65.5*	1.1	0.3	-12.7	6.6
Cc1cc(C)c2c(=O)[nH]c(SCC(=O)NCCc3ccccc3)nc2n1	5.7	.	.	.	.	-0.2
Cc1ccc(OCCNC(=O)c2cc(-n3cnnc3)ccc2Cl)cc1C	-1.8	44.8	0.9	0.6	6.2	3.6
COc1ccc(C2C(C(=O)NCC3CCCO3)c3cc(OC)c(OC)cc3C(=O)N2C)cc1OC (stereo unspecified)	.	42.2	0.9	0.6	12.5	.
CCS(=O)(=O)N1CCN(c2ccccc2F)CC1	-0.3	50.0*	0.1	0.5	90.4*	2.4
Cc1ccc(-c2nn(-c3ccccc3)cc2C(=O)N2CCOCC2)cc1	.	54.5*	0.3	0.5	71.4*	.
O=C(NCCC1=CCCCC1)c1ccc(Cl)c(S(=O)(=O)N2CCOCC2)c1	94.1*	50.9*	0.4	0.5	59.8*	-93.9
COC(=O)Cn1c(=O)c2c(nc(Br)n2CC(=O)OC)n(C)c1=O	7.0	0.2	1.1	1	-6.1	-5.1
O=c1[nH]c2ccccc2c(=O)n1CCCO	11.8	-8.2	1.1	1.1	-11.0	-12.1
